AMA1-RON2 inh = AMA1-RON2 (P. falciparum) interaction inhibition; AlphaScreen AMA1-biotinylated RON2 peptide binding; Potency, µM (highest dose often 58.2 µM), inactives show at the highest dose activity change, negative = inhibition, most hits filed as inhibitors; 0.2% of 360,000 active;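 further: 0% = vehicle wells and -100% = peptide control; nearly all actives have a fitted effect of over 45% in size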
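AMA1 (3D7) with his tag at 25 nM final met compounds first, then biotinylated RON2 peptide at 25 nM; detection used donor plus acceptor beads, 10 µg/mL apiece, read by AlphaScreen after 30 min at room temperature.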
AmpC inh detg = AmpC beta-lactamase inhibition with detergent present | P00811 | AmpC hydrolysis of nitrocefin, absorbance 480 nm, 0.01% Triton | Potency, µM (titrated, usually from 114 µM), without a hit: top-dose activity change, negative = inhibition, actives largely listed as inhibitors | 0.041% of 370,000 active;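 further: 0% = no-compound wells and -100% = no-enzyme wells; nearly all actives have a fitted effect of over 25% in size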
Target sequence (P00811 whole entry, looked up): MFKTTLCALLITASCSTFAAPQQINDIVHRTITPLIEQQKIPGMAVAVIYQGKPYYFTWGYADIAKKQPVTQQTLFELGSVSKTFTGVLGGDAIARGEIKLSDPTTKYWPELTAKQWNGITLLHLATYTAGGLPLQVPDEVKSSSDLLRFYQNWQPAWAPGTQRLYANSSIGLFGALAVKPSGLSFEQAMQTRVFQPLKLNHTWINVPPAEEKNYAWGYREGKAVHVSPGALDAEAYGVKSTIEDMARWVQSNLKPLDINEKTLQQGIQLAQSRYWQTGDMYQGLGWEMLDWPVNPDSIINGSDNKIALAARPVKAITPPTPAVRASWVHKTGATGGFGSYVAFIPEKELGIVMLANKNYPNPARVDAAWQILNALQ
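AmpC (5.3 nM in the dispensed reagent) in 20 mM phosphate pH 7.0 with 0.01% (detergent screen) or 0.0001% Triton X-100 was preincubated with compounds for 15 min at room temperature. Nitrocefin was then added from an 800 uM solution, and hydrolysis was followed at 480 nm.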
AmpC no deterg = inhibitors of E. coli AmpC beta-lactamase without detergent | P00811 | AmpC nitrocefin hydrolysis, absorbance 480 nm, 0.0001% Triton | Potency, µM (highest dose often 57.1 µM), without a hit: at the highest dose activity change, negative = inhibition, most hits filed as inhibitors | 0.52% of 330,000 active | AID 485341;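 further: plate controls were no compound for no effect and no enzyme for full effect; nearly all actives have a fitted effect of over 20% in size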
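AmpC (5.3 nM in the dispensed reagent) in 20 mM phosphate pH 7.0 with 0.01% (detergent screen) or 0.0001% Triton X-100 was preincubated with compounds for 15 min at room temperature. Nitrocefin was then added from an 800 uM solution, and hydrolysis was followed at 480 nm.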
Pf growth 96h = P. falciparum growth inhibition at 96 hour, primary screen for plastid delayed-death inhibitors; P. falciparum luciferase reporter growth, 96 h; Potency, µM (series often up to 28.7 µM), for the others: at the highest dose activity change, negative = inhibition, hits mostly inhibitors; 6.9% of 320,000 active
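Compounds incubated with erythrocytes infected by luciferase-expressing P. falciparum (2% hematocrit, 0.05% parasitemia final) for 96 hours, 37 C in 5% CO2. Growth inhibition scored as decreased luciferase luminescence.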
Pf growth 48h = inhibits P. falciparum growth in the first generation, 48 h | AID 504832 | P. falciparum luciferase growth in erythrocytes, 48 h | 5.9% of 310,000 active | Potency, µM (series often up to 28.7 µM), for the others: at the highest dose activity change, negative = inhibition, actives largely listed as inhibitors
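Luciferase-expressing parasites in RBCs, 2% Hct / 0.1% parasitemia final; RPMI 1640 + 0.5% Albumax; 37 C, 5% CO2, one generation; luminescence read-out, lower signal = inhibition.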
HCV inh = HCV inhibition. Huh7.5.1 HCVcc-Cre infection, luciferase reporter, 44 h. 3.4% of 340,000 active. AID 651820. Potency, µM (doses to about 41.8 µM), for the others: top-dose activity change, negative = inhibition, hits mostly inhibitors
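1,000 cells/well; 4 h culture; + compound; + HCVcc-Cre (~0.5 moi); 44 h; luciferase substrate, RT 15 min; read 15 sec.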
* hit, by the source's call; ? = inconclusive; . = no result given; [ ] = remark or other dose. Only some compounds are listed: those with a hit (about 11% of all), similar ones and a draw of the others. The call rests on the fitted dose curve; in most records, active means well fitted curve in the direction sought with a large enough effect; inconclusive means small, poorly fitted or top-dose-only effect, or another doubt; inactive means no such curve, though single readings can be large; an effect the other way counts as inactive or inconclusive. Unless noted, on the % scale 0 is the no-effect control and ±100 the full control effect; potency means the concentration at half of the fitted maximal effect.

SMILES | AMA1-RON2 inh | AmpC inh detg | AmpC no deterg | Pf growth 96h | Pf growth 48h | HCV inh
CCOC(=O)N1CCN(S(=O)(=O)c2ccc(F)c(C(=O)Nc3ccc(C(C)C)cc3)c2)CC1 | 34% | -5% | 143% | ? | ? | -8%
O=C(CSc1nnc(-c2cnccn2)n1Cc1ccco1)c1ccc2ccccc2c1 | -3% | ? | 78% | 10µM* | 13% | -25%
Cc1cc(C(=O)N2CCC(Cc3ccccc3)CC2)no1 | -7% | -6% | 22% | 15µM* | 80% | 2%
O=C(Cc1ccccc1)OCCN1CCOCC1 | -4% | ? | -6% | ? | 7% | 31%
O=C1CC(c2ccccc2)Cc2[nH]c(=O)c(-c3nc(-c4cccc(Cl)c4)cs3)cc21 (stereo not drawn) | . | 22% | . | . | . | .
Cc1cc(C)cc(C(=O)Nc2ccc(N3CCCC3)cc2)c1 | -20% | 5% | -4%[2.29 µM] | 13% | -17% | ?
COc1cccc(C(=O)Nc2cccc(OCc3cc(=O)n4c5c(sc4n3)CCCC5)c2)c1 | . | -2% | . | . | . | .
COc1ccc(C(CNc2ccc(S(=O)(=O)N3CCN(C)CC3)cc2[N+](=O)[O-])N(C)C)cc1 (stereo not drawn) | -14% | 0% | -4% | 11% | 1% | 10µM*
CNC(=O)c1ccc(NC(=O)C2CCN(S(=O)(=O)c3cccc(C(F)(F)F)c3)CC2)cc1 | -4% | 12% | -7% | ? | 13µM* | 2%
Cc1[nH]c2ccccc2c(=O)c1C(=O)/C=C/c1ccccc1 | -20% | 5% | -37% | ? | ? | 11µM*
O=C(NCc1ccco1)c1ccccc1NC(=O)C1CC(=O)N(c2ccc(Cl)cc2)C1 (stereo not drawn) | 0% | -12% | -16% | 7.4µM* | -17% | -20%
COc1ccc(C(=O)CN2C(=O)N(c3cc(C)cc(C)c3)S(=O)(=O)c3ccccc32)cc1 | . | -6% | . | . | . | .
Nc1nc(Nc2ccccc2)nc2c1ncn2[C@@H]1O[C@H](CO)[C@@H](O)[C@H]1O | -17% | . | . | . | . | 2µM*
COc1cc(OC)c(NS(=O)(=O)c2cc3c(cc2C)N(C(C)=O)CCO3)cc1Cl | . | 23% | . | . | . | .
COc1cc(C(CCN2CCOCC2)c2c(OC)cc(OC)c3c(-c4ccccc4)cc(=O)oc23)cc(OC)c1OC (stereo not drawn) | -26% | . | 187% | . | . | ?
CC(=O)Nc1ccc(S(=O)(=O)NCCc2ccc(S(N)(=O)=O)cc2)cc1 | 3% | -6% | -17% | 10µM* | . | 8%
CC(=O)c1ccc(S(=O)(=O)N2CCN(C(C)=O)CC2)cc1 | 1% | 4% | -5% | 25% | 0% | 2%
CCOc1ccc(NC(=O)c2c(NC(=O)CNCCN3CCOCC3)sc3c2CCC3)cc1 | 15% | 3% | 243% | 6% | 0.33µM* | ?
C/C(=N\NC(=O)c1ccc(F)cc1)c1ccccn1 | -60% | -1% | 0% | 28% | ? | 2.5µM*
O=C(NCCCN1CCCC1=O)c1ccc([N+](=O)[O-])s1 | 13% | 9% | -11% | ? | 10µM* | 4%
COc1cc(SC)ccc1C(=O)N1CCN(Cc2ccccc2)CC1 | -2% | -3% | 67% | 9% | 2% | 25µM*
CCOc1ccc(NC(=O)CN(C)C(=O)/C=C/c2ccc(S(=O)(=O)N3CCCCCC3)cc2)cc1OCC | 0% | ? | -3% | -2% | ? | -20%
CCOc1ccc(C(=O)Nc2ccc(Cl)c(-c3nc4cc(C)cc(C)c4o3)c2)cc1 | . | -5% | . | . | . | .
CCCCCCOc1ccc(C2C(=O)N(C3CCCCC3)CC(=O)N2CCCC)cc1 (stereo not drawn) | . | 11% | . | . | . | .
O=C(CCl)Nc1cccn2ncnc12 | 4% | -10% | -9% | . | 10µM* | ?
SMILES | AMA1-RON2 inh | AmpC inh detg | AmpC no deterg | Pf growth 96h | Pf growth 48h | HCV inh
COc1ccc(-c2c(-c3ccccc3OC)sc3ccccc23)cc1 | -2% | -4% | -23% | ? | 10% | ?
Cc1ccc(C)c(NC(=O)CSc2ncc3c(n2)-c2cc(Cl)ccc2N(Cc2ccccc2F)S3(=O)=O)c1 | . | 1% | . | . | . | .
CCOc1cc(/C=N/NC(=O)c2ccccn2)ccc1OC(=O)c1cccs1 | 54% | -19% | 28% | 9.3µM* | 29% | 12%
COc1ccc(/C=C\c2onc(C)c2S(=O)(=O)N2CCC(C(=O)Nc3cccc(Cl)c3)CC2)cc1 | . | -7% | . | . | . | .
O=C(NCCCc1ccccc1)c1ccccc1 | 3% | ? | -3% | 9.3µM* | 30% | 12%
CCOc1ccc(NS(=O)(=O)c2cc(NC(=O)c3cccc(C)c3)ccc2Cl)cc1 | -1% | 8% | -27% | ? | ? | 11µM*
NC(=O)[C@H]1CC2(CC(c3cccc(NC(=O)CC(c4ccccc4)c4ccccc4)c3)=NO2)CN1C(=O)CC(c1ccccc1)c1ccccc1 (stereo partly drawn) | -2% | 4% | 66% | ? | 12µM* | -20%
CCNC(=S)N1CCN(C(=O)C(Cc2ccccc2)NC(C)=O)CC1 (stereo not drawn) | -1% | -9% | 2% | 10µM* | 54% | 4%
CCCCNc1nnc(SCC(=O)c2c(N)n(CCC)c(=O)[nH]c2=O)s1 | -8% | ? | -10% | 9.3µM* | 12µM* | 4%
Cc1ccc(Nc2ncnc3sc(C)c(C)c23)cc1 | 4% | ? | -17% | 9.3µM* | 113% | -20%
Cc1ccc(C(=O)Nc2cccc(C(F)(F)F)c2)cc1Nc1cncnc1 | -3% | ? | -11% | 12µM* | 1% | ?
CCCNC(=O)c1csc(Nc2cccc3ccccc23)n1 | 0% | -9% | -17% | 6.6µM* | 9.3µM* | 5%
CCOc1ccc(NC(=O)Cn2c(=O)n(Cc3ccccc3)c(=O)c3c4c(sc32)CN(C(C)=O)CC4)cc1 | . | 23% | . | . | . | .
Cc1cccc(N2CCN(C3(c4ccccc4)C(=O)c4ccccc4C3=O)CC2)c1C | . | 0% | . | . | . | .
CC1CCN(C(=O)c2cnn(-c3cccc(Cl)c3)c2C2CCN(C(=O)OC(C)(C)C)CC2)CC1 | . | 24% | . | . | . | .
CN(C)S(=O)(=O)c1ccc2c(c1)N(CC(=O)NCc1ccc(F)cc1)C(=O)CS2 | . | 4% | . | . | . | .
Cc1ccc(Nc2cc(C)c3ccc(O)cc3n2)cc1C | -5% | 2% | -40% | ? | ? | 10µM*
Cc1cc(NC(=O)c2ccc(Cl)cc2)ccc1NC(=O)c1ccccc1Cl | -3% | -4% | -29% | 3.7µM* | 12% | ?
COc1cccc(CNC(=O)c2ccc3nc(-c4ccccc4)c(-c4ccccc4)nc3c2)c1OC | . | 7% | . | . | . | .
